Only some compounds are listed: those with a hit (about 2.4% of all), similar ones and a draw of the others.
LEDGF integ inh = blocks HIV-1 LEDGF/p75-dependent DNA integration. TR-FRET IN-LEDGF/p75 DNA integration, Eu/Cy5. inhibition, % at 3.7 µM. 370,000 tested, 0.64% active. AID 743269;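 active = inhibition above the screen-wide mean plus 3 SD, cut at about 13% in these data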;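 also: signal is the Cy5 over europium emission ratio at 671 and 618 nm; 0% = plate median of compound wells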
MBD2 inh = inhibitors of human MBD2 binding to methylated oligonucleotide | 370,000 tested, 0.31% active | TR-FRET | AID 686964 | Q9UBB5 | inhibition, % at 4.4 µM; in the data active = inhibition above about 13%
UHRF1 binding = UHRF1 methyl-DNA binding inhibition. Q96T88. UHRF1 binding to methylated oligo, TR-FRET. inhibition, % at 4.4 µM. 370,000 tested, 0.75% active. AID 687016; in the data active = inhibition above about 21%;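 also: UHRF1 SRA domain binding a hemimethylated CpG hairpin DNA probe; 0% = median of test compound wells and 100% = reference inhibitor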
PLCg1 inh = inhibitors of human phospholipase C gamma1; inhibition, % at 12.2 µM; AID 720700; 370,000 tested, 0.84% active; purified PLC-gamma1, fluorogenic substrate, fluorescence; P19174; in the data active = inhibition above about 9.5%
PLCb3 inh = inhibitors of human phospholipase C beta3; Q01970; Purified PLC-beta3, fluorogenic substrate, fluorescence; inhibition, % at 12.2 µM; 370,000 tested, 0.18% active; AID 720704;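 also: 0% = median of compound wells on plate and 100% = full blocker control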
PLCgamma1 ctr = PLC-gamma1 inhibition, counter-screen for PLC-beta3 hits; AID 743258; 3,300 tested, 3.1% active; shares compounds with PLCg1 inh; inhibition, % at 12.3 µM; purified PLC-gamma1, fluorogenic substrate, fluorescence; in the data active = inhibition above about 9.5%
PLCbeta3 conf = confirmation of human PLC-beta3 inhibitors | purified PLC-beta3, fluorogenic substrate fluorescence | AID 743261 | shares compounds with PLCg1 inh | 3,300 tested, 1% active | inhibition, % at 12.3 µM
Numbers without * were called inactive; i = inactive; · = no result given. Rule as the data show it, unless noted: active = inhibition above about 11%; inactive = the rest.

SMILES	LEDGF integ inh	MBD2 inh	UHRF1 binding	PLCg1 inh	PLCb3 inh	PLCgamma1 ctr	PLCbeta3 conf
O=C(CSc1nc2ccccc2[nH]1)Nc1ccccc1N1CCOCC1	-2	-5	2	10*	5	-4	1
O=C(NCCCN1CCCCC1)C1CCC(CNS(=O)(=O)c2cccc3nsnc23)CC1 (stereo not drawn)	4	0	-2	10*	-1	-3	-2
CSCCC(NS(=O)(=O)c1ccc(Cl)cc1)C(=O)OCC(=O)c1ccc(F)cc1 (stereo not drawn)	2	1	0	5	12*	-2	-1
Cc1ccccc1NC(=O)N1CCCC(c2nc(-c3ccc(C(C)C)cc3)no2)C1 (stereo not drawn)	-1	10	6	10*	3	-5	-2
O=C(c1ccccc1)c1ccc(OCC(O)CNCc2ccc(Cl)cc2)cc1 (stereo not drawn)	4	-4	-2	12*	3	-2	-1
C=Cc1ccc(Cn2c(C)c(C(=O)NCCC#N)sc2=O)cc1	4	-2	1	1	4	·	·
O=C(Oc1ccc(/C=N/NC(=O)c2ccccc2O)cc1)c1ccccc1	-2	0	1	-16	-19	·	·
CCC(=O)Nc1cccc(NC(=S)NC(=O)c2ccccc2C)c1	-1	4	6	9.9*	3	1	1
CC1CCCN(C(=O)c2ccc(NS(=O)(=O)c3cccc([N+](=O)[O-])c3)cc2)C1 (stereo not drawn)	4	-5	0	16*	-3	-7	-2
Nc1ccc(O)c2c1C(=O)c1ccccc1C2=O	5	12	19	2	1	·	·
NC1=[N+](Cc2ccccc2)C[C@H]2C(=C3CCCC[C@H]3n3c(=O)n(-c4ccccc4)c(=O)n32)N1	1	0	-1	-2	3	·	·
Cc1ccccc1NC(=O)C1CC(=O)N(c2ccccc2F)C1 (stereo not drawn)	0	-1	5	3	11*	-2	-1
COC(=O)C1CN(Cc2cn(Cc3ccc(F)cc3)nn2)CCS(=O)(=O)N1Cc1ccc(OC)cc1 (stereo not drawn)	5	5	13	1	3	·	·
O=C(CN1CCN(C(=O)c2ccccc2)CC1)Nc1ccc(Br)cn1	-2	-2	-3	12*	3	-2	-3
O=S(=O)(c1ccccc1)N1CCN(CCc2ccccc2)CC1	-2	3	-1	-1	-1	·	·
O=C(O)c1cccc(S(=O)(=O)NCC2COc3ccccc3O2)c1 (stereo not drawn)	0	0	1	9.8*	1	-8	-2
Cc1cc(C)nc(NC(=O)CSc2nnnn2-c2ccccc2)n1	-2	-2	-1	12*	1	0	2
NC1=NC2(CCC(c3ccccc3)CC2)n2c(nc3ccccc32)N1 (stereo not drawn)	-7	1	1	18*	14*	3	2
C=CCC[C@@H](Cc1ccc(F)cc1)C(=O)OC[C@@H](Cc1c[nH]c2ccccc12)NC(=O)[C@H](CC=C)CC(=O)NCCO	0	-2	1	5	11*	-9	-3
CC(=O)c1ccc(NS(=O)(=O)c2ccc([N+](=O)[O-])cc2)cc1	6	-5	3	7	17*	0	0
O=C1CC(CC(=O)N/N=C/c2ccccc2[N+](=O)[O-])=NN1	-2	-2	-4	13*	-1	-5	-1
CC(C)C[C@@H](CN)NC(=O)c1nc[nH]c1C(=O)N[C@@H](C)C(=O)CNC[C@H](CC(C)C)NC(=O)c1nc[nH]c1C(=O)N[C@@H](CC(=O)O)C(=O)O	-3	-2	5	0	0	·	·
Cc1ccc(-n2c(SCC(=O)Nc3ccccc3-c3ccccc3)nnc2-c2cccnc2)cc1	5	-1	1	4	1	·	·
CCn1c2ccccc2c2cc(NC(=O)COC(=O)c3cccc(F)c3)ccc21	-1	-7	2	-1	1	·	·
CCN(CC)C(=O)c1sc(NC(=O)c2ccc(C)c([N+](=O)[O-])c2)c(C#N)c1C	1	1	5	11*	6	1	4
SMILES	LEDGF integ inh	MBD2 inh	UHRF1 binding	PLCg1 inh	PLCb3 inh	PLCgamma1 ctr	PLCbeta3 conf
CCOC(=O)C1=CN(Cc2ccco2)S(=O)(=O)N(C)C1c1ccc2ccccc2c1 (stereo not drawn)	-2	4	0	-3	-6	·	·
CCOc1ccc(Br)cc1/C(C)=N\NC1=NCCN1	-1	1	-3	2	0	·	·
CCN1CCCC1CNC(=O)CCc1nc(-c2ccc(C)cc2)no1 (stereo not drawn)	-4	0	7	10*	1	4	-3
Cc1ccc(NC(=O)OCCCN2C(=O)CCC23CCC(C)CC3)cc1C (stereo not drawn)	2	-6	-2	3	3	·	·
Cc1ccc(C(=O)C2CCN(CC(=O)NC(C)C)CC2)cc1	3	-2	6	1	2	·	·
O=C1OC(Cc2ccccc2)(c2ccccc2)c2ccccc21 (stereo not drawn)	1	-3	1	11*	11*	0	0
CCCCCCCCN1CN2Cc3ccccc3C2CS1(=O)=O (stereo not drawn)	2	-2	-5	-5	-4	·	·
O=C(Cc1nnc(NC(=O)c2ccccc2)s1)N/N=C/c1ccc(O)cc1	-1	-5	-2	-16	-25	·	·
O=S1(=O)c2ccc(N3CCC[C@H]3CO)cc2OCCCN1C1CC1	5	-3	7	-5	-4	·	·
O=C(N/N=C/c1ccc(N2CCCC2)c([N+](=O)[O-])c1)c1cccnc1	8	-17	-6	18*	16*	-1	6
Cc1ccc(CS(=O)Cc2ccc(C(=O)N3CCN(c4ccc(F)cc4)CC3)o2)cc1 (stereo not drawn)	3	-6	2	12*	-9	-9	-9
C/C(C=NNC(=O)CSc1nnc(-c2ccc(Cl)cc2)n1-c1ccc(C)cc1)=C\c1ccccc1	2	1	-2	4	7	·	·
COc1cccc(Nc2cc(N3CCOCC3)c3nonc3c2[N+](=O)[O-])c1	2	-3	-4	10*	3	4	-4
c1ccc(-c2cc(-c3nnc4sc(Cc5cccs5)nn34)[nH]n2)cc1	-1	7	1	0	-1	·	·
Cc1ccc(-c2nc3ncccn3c2NC(=O)Nc2ccc(F)cc2)cc1	8	-8	-1	i	i	·	·
CCCn1nc(C(=O)NCC(C)(C)N2CCOCC2)c2ccccc2c1=O	-2	-7	3	9.7*	9	-3	-1
O=C(CN1C(=O)c2ccccc2S1(=O)=O)c1ccc(O)c(O)c1	-8	2	2	0	0	·	·
CC1CCCCN1C(=O)C(Cc1ccccc1)N1C(=O)C2CCCCC2C1=O (stereo not drawn)	-1	-6	2	11*	11*	-3	-3
Cc1ccc(-n2nc3c(=O)n(CCCC(=O)NCc4ccccc4F)nc(C)c3c2C)cc1	0	-1	2	1	-9	·	·

Compound activity (PubChem BioAssay)
